Shown are actives, neighbours in structure and some others; about 4.4% of the full set was active somewhere.
D1 agonist = activates the human D1 dopamine receptor | activation, % at 2 µM | hit rate 1% among 360,000 | HEK293 T-REx D1 cells, calcium flux, agonist mode
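Inducible HEK293 T-REx D1 cells, force-coupled to calcium signalling, were plated at 4000 cells/well with tetracycline and held overnight at 30 C. After no-wash calcium dye loading, compound-evoked calcium rise over 180 s flagged agonists.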
D1 PAM = human D1 dopamine receptor positive modulation; hit rate 0.036% among 360,000; AID 504651; P21728; HEK293 TREx D1 cells, calcium flux, dopamine EC20 potentiation; potentiation, % at 10 µM; in the data active means potentiation above about 30%
TRHR PAM = allosteric enhancers of human TRH receptor | P34981 | TRHR cells, fluo-8 calcium fluorescence, EC20 TRH enhancement | enhancement, % at 2 µM | hit rate 0.66% among 360,000; in the data active means enhancement above about 30%
Target sequence (P34981 whole entry, looked up): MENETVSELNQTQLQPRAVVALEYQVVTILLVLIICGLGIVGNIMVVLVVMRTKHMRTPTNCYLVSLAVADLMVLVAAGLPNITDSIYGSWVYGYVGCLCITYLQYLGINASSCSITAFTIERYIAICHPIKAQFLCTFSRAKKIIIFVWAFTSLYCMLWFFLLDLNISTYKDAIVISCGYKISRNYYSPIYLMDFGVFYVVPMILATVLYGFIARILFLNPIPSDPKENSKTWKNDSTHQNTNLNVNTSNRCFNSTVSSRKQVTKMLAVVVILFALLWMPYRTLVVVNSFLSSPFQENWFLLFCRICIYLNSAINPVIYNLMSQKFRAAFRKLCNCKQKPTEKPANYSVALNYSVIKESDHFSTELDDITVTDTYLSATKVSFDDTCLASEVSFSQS
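TRHR-expressing cells loaded with fluo-8 calcium dye were read kinetically (ex 480/em 530) during compound addition, then stimulated with an EC20 of TRH (10 nM final). Enhancement of the Gq-mediated intracellular calcium response was scored.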
D1 antagonist = blocks dopamine activation of the human D1 receptor; P21728; HEK293 TREx D1 cells, calcium flux, dopamine EC80; hits give low values; activity change, negative = inhibition, % at 10 µM; hit rate 3.2% among 360,000; AID 504652; in the data active means activity change below about -30%
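Compound effects on dopamine-evoked calcium signalling were measured in tetracycline-induced HEK293 Trex D1 cells. Dopamine at EC80 followed a 180 s compound pre-read, and fluorescence was tracked kinetically for 180 s more.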
USP1 inh = inhibitors of human USP1/UAF1 deubiquitinase; O94782; Potency, µM (highest dose often 57.1 µM), most hits filed as inhibitors; recombinant USP1/UAF1, Ub-Rhodamine cleavage fluorescence; AID 743255; hit rate 0.23% among 390,000; active means well fitted inhibition curve with a large enough effect; further: nearly all actives have a fitted effect of over 60% in size
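In this screen, compounds sit with the deubiquitinase complex (1nM) for 15 min at room temperature before Ub-Rho is added at 150nM final. Fluorescence rise is then followed for 6 reads every 60 seconds.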
TRHR agonist = agonists of human TRH receptor; P34981; TRHR cells, calcium flux fluo-8, FDSS agonist mode; activation, % at 2 µM; hit rate 0.18% among 360,000
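Fluo-8-loaded TRHR cells; 10 s baseline, compound added, kinetic Ca2+ fluorescence read 1/s, agonist mode.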
A number is an active result; – = inactive; ? = inconclusive; · = no result shown. Unless noted, no stated cut-off is given here; in the data, active means activation above about 30%; inactive means the rest.

SMILES	D1 agonist	D1 PAM	TRHR PAM	D1 antagonist	USP1 inh	TRHR agonist
COc1ccc(/C=C2\SC(=S)N(CCC(=O)N(CCO)c3ccccc3)C2=O)cc1OC	–	–	–	–	–	–
CCCn1c(SCC(=O)O)nc2ccccc21	–	–	–	-88	–	–
CN1CCc2sc(NC(=O)Cc3ccccc3)c(C(=O)Nc3ccc(Cl)cc3)c2C1	–	–	–	-53	·	–
CCOc1ccc(CCNC(=O)Cn2nc(CC)n3c(cc4c(OC)cccc43)c2=O)cc1OCC	–	–	–	–	–	–
Cc1ccc(-c2n[nH]c(=S)c3ccccc23)cc1	–	–	–	-34.9	–	–
Cc1c(C2=CCN(S(=O)(=O)c3ccc(Br)cc3)CC2)c2ccccc2n1CC(=O)N1CCCC1	–	–	–	–	–	–
O=C(CC1NCCNC1=O)Nc1cccc(F)c1 (configuration not stated)	–	–	–	–	–	–
O=C(Nc1ccc(Cl)c(Cl)c1)Nc1ccc(Br)cc1F	–	–	–	–	–	–
Cc1ccc2c(c1)[nH]c1c(=O)n(CCC3=CCCCC3)cnc12	–	–	–	-32	·	–
COC(=O)c1[nH]c2ccc(Br)cc2c1NC(=O)C(C)N1CCN(C2CCCCC2)CC1 (configuration not stated)	–	–	–	–	–	–
COc1ccccc1C(=O)NC1=NC(c2ccc(Br)cc2)CC(=O)N1 (configuration not stated)	–	–	–	–	–	–
CC1CCCN(CCCOc2ccc(Cl)cc2Br)C1 (configuration not stated)	–	–	–	-52	–	–
CC(=O)N1c2ccc(S(=O)(=O)NCCC(=O)N3CCC(C)CC3)cc2CC1C (configuration not stated)	–	–	32	–	–	–
COC(=O)c1ccc(Sc2ccccn2)c([N+](=O)[O-])c1	–	–	–	-34.3	–	–
COc1ccc(CC(=O)OCC(=O)N2CCN(S(=O)(=O)c3ccc(C)cc3C)CC2)cc1	–	–	–	-90	–	–
O=C1N/C(=C\c2ccc(O)cc2)C(=O)c2ccccc21	32	–	–	–	28µM	–
CCN(CC)CCCN(Cc1cc2cc3c(cc2[nH]c1=O)OCCO3)C(=O)Nc1ccc(F)cc1	–	–	32	–	–	–
COc1ccccc1CNC(=O)c1ccc(CS(=O)(=O)c2ccccc2OC)o1	–	–	–	-88.9	–	–
O=C(c1ccccc1)c1ccc(OCCCN2CCCC2)cc1	–	–	–	–	–	–
CCCCNC(=O)c1cccc(-n2cnc3cccnc32)c1C	–	–	–	–	–	–
Cc1ccc(OCC(=O)NCC(=O)OCc2cc(=O)n3nc(C)sc3n2)cc1	–	–	–	–	–	–
Cc1cccc(C)c1NC(=O)C(NC=O)c1ccccc1Cl (configuration not stated)	–	–	–	-83.0	–	–
O=C(CCCN1CCN(c2ccccn2)CC1)c1ccc(F)cc1	–	–	–	-74	–	–
O=C(NCc1ccc(Cl)cc1)C1CCCN(c2ncnc3onc(-c4ccc(F)cc4)c23)C1 (configuration not stated)	–	–	–	–	–	–
COc1cc(C)ccc1OCCSc1nc2ccc(NC(=O)c3ccccc3F)cc2s1	–	–	–	–	–	–
SMILES	D1 agonist	D1 PAM	TRHR PAM	D1 antagonist	USP1 inh	TRHR agonist
Cc1ccc(NC(=O)CS(=O)CC(=O)N2CCN(c3ccccc3)CC2)cc1 (configuration not stated)	–	–	31	–	–	–
COc1ccc(CCN(C)CCC(=O)Nc2ccc(C)cc2)cc1OC	–	–	–	–	–	–
CCN(CC(=O)Nc1c(F)cccc1F)C(=O)Cc1ccc2c(c1)CCC2	–	–	–	-34	–	–
Cc1oc2ncn(C)c(=O)c2c1C(=O)N(C)c1ccccc1F	–	–	–	–	?	–
NC(=O)CC(NC(=O)c1cccc(Br)c1)c1ccc(NCC2CC2)c([N+](=O)[O-])c1 (configuration not stated)	–	–	–	–	–	–
CC(Sc1nc2ccccc2s1)C(=O)c1c(N)n(C)c(=O)n(C)c1=O (configuration not stated)	–	–	–	-42	–	–
Cc1cn2c(=O)cc(COC(=O)c3cccc(NC(=O)COc4ccccc4C)c3)nc2s1	–	–	–	–	–	–
O=C(c1ccc(C(F)(F)F)cc1)C1CCCN(C(=O)Cn2cncn2)C1 (configuration not stated)	–	–	–	-37	–	–
Cc1ccc(SCC(=O)OCn2nnc3ccccc3c2=O)cc1C	–	–	–	-33	–	–
CCN1CCN(c2cc(C)c3cc(NC(=O)c4ccncc4)ccc3n2)CC1	–	–	–	–	–	–
Fc1ccc(-c2ccc(Nc3cccc(F)c3)nn2)cc1	–	–	–	-34.4	–	–
CCOC(=O)c1ccc(NC(=O)CSc2nnc(CNC(=O)c3ccc(OC)cc3)n2CC)cc1	–	–	–	–	–	–
O=C(CSC(=S)N1CCSCC1)c1ccc(Cl)cc1	–	–	–	-46	–	–
Cc1nc(-c2ccc(S(=O)(=O)Nc3ccc(C#N)cc3)cc2)co1	–	–	–	–	–	–
COc1cc(OC)c(NC(=O)CCCn2nc(C)c3sc4ccccc4c3c2=O)cc1Cl	–	–	–	-71	?	–
CCCCc1ccc(C(=O)N/C(=C\c2ccc(C)cc2)C(=O)NC2CCCCC2)cc1	–	–	–	–	–	–
CCOC(=O)c1ccccc1NC(=O)Cn1c(=O)n(CCC(=O)NCc2ccccc2OC)c(=O)c2ccccc21	–	–	–	–	–	–
CCOc1cc(CNC(=O)C2COc3ccccc3C2)cc(OCC)c1OCC (configuration not stated)	–	–	–	–	–	–
COc1ccc(N2CCN(S(=O)(=O)c3ccc4c(c3)CC(C)N4C(C)=O)CC2)cc1 (configuration not stated)	–	–	–	–	–	–
S=c1[nH]nc(-c2n[nH]c3c2CCC3)n1/N=C/C=C/c1ccco1	–	–	39	–	–	–
CCOc1ccccc1CN1CCCC(C(=O)Nc2cccc(-n3cccn3)c2)C1 (configuration not stated)	49.3	–	–	-63.8	–	–
COc1ccc(C[C@H]2CN3C(=NC[C@@H]3C(C)C)N2CCNC(=O)c2ccc(C)c(Br)c2)cc1	30	–	–	–	–	–
